Hit rate of the full screen: of about 340,000 compounds, about 270 (0.079%) were called active.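 Rule for the calls: active = activation above a cutoff set at the mean over all compounds plus 3 SD (cut at about 18% in these data); inactive = the rest.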 The list comes from a sample in which actives are over-represented; it also holds similar structures and randomly drawn compounds. Where a SMILES comes first, the peptide text is derived from it.

Sequence of cAMP-dependent protein kinase catalytic subunit beta (Homo sapiens) + cAMP-dependent protein kinase type II-beta regulatory subunit (Homo sapiens) (P31323 whole entry, looked up, other chains not shown, the tested form may be a part): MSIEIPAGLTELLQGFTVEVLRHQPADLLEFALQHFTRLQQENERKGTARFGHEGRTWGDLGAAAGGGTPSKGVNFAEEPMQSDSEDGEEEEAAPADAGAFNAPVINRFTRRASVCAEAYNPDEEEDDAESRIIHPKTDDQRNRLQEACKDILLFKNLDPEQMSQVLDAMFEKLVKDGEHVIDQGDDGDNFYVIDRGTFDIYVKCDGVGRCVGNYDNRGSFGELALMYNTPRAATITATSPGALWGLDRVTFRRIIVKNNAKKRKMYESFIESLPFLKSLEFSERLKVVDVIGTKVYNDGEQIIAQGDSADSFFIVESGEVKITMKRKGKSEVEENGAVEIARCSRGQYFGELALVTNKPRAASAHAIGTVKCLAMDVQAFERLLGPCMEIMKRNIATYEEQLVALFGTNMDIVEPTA

This experiment addresses cAMP-dependent protein kinase catalytic subunit beta (Homo sapiens) + cAMP-dependent protein kinase type II-beta regulatory subunit (Homo sapiens) (UniProt P22694+P31323). The experiment in a line: compounds dissociating PKAc from R2B subunit – biochemical, fluorescence polarization, Cy5-IP20, human, primary screen (AID 504700).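 Note: higher means more holoenzyme dissociation and a rise in polarization.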 The conditions noted are these: PKA-R2B holoenzyme dissociation, at 11.4 µM, stronger effect = higher value, 0% DMSO only, 100% 113 µM cGMP, R2B truncated from residue 108, S112A mutant.
`CCCCN(C(C)=O)c1ccc2c(c1)C1CC2CCN1Cc1ccccc1` (centres undefined): the activation is 2.7% (inactive).

On to `Cc1ccc(S(=O)(=O)N2C[C@H]3n4c(=O)ccc(=O)n4C[C@H](OC(=O)NC4CCCC4)[C@@]3(O)C2)cc1`, for which the activation is 8.63% (inactive).

Consider `Cc1c(NC(=O)COC(=O)/C=C/c2cccc(F)c2)c(=O)n(-c2ccccc2)n1C`, for which the activation was -14.1% (inactive).

`CCOc1ccc(NS(=O)(=O)c2ccc(C(=O)NCC3CCCO3)cc2)cc1` (centres undefined): the activation was -2.2% (inactive).

With `C[C@@H]1CN([C@H](C)CO)C(=O)CCCn2nncc2CO[C@@H]1CN(C)S(=O)(=O)c1cccc(C#N)c1`, the activation was 5.67% (inactive).

Take `O=C(COC(=O)Cc1ccc(Cl)cc1Cl)NCc1ccco1`: the activation is -1.41% (inactive).

With `C[C@@H]1CN([C@@H](C)CO)C(=O)CCCn2nncc2CO[C@@H]1CN(C)S(=O)(=O)c1ccc(-c2ccccc2)cc1`, the activation is 8.61% (inactive).

For the compound `C[C@H]1CN([C@@H](C)CO)C(=O)c2cc(Br)cnc2O[C@H]1CN(C)S(=O)(=O)c1cccs1`, the activation was -1.49% (inactive).

In the case of `CC1CCN(c2ccc3c(c2)S(=O)(=O)c2cc(C(=O)O)ccc2C3=O)CC1`, the activation is -8.29% (inactive).

On to `O[C@H]1C[C@H](c2ccc(Cl)cc2)N(Cc2cccs2)C[C@@H]1n1cc(C2CC2)nn1`, for which the activation is -5.34% (inactive).

Regarding `C[C@@H]1CN([C@@H](C)CO)C(=O)CCCn2nncc2CO[C@H]1CN(C)C(=O)Nc1ccc(C(F)(F)F)cc1`, the activation is -17.1% (inactive).

As for `COc1ccc([C@H]2N[C@]3(CCCN(Cc4ccco4)C3=O)[C@H]3C(=O)N(C)C(=O)[C@@H]23)cc1`, the activation was -1.07% (inactive).

For the compound `O=C(NCCN1CCOCC1)c1ccc2c(c1)N(Cc1cccc(Cl)c1)C(=O)c1ccccc1S2(=O)=O`, the activation was -0.88% (inactive).

On to `CCCCCCNC(=O)O[C@H]1CN(C(=O)OC(C)C)N(C(=O)OC(C)C)[C@@H]2CN(S(=O)(=O)c3ccc(C)cc3)C[C@]12O`, for which the activation was -13.6% (inactive).

For the compound `CCN1C(=O)[C@H]2[C@@H](c3ccccc3)N[C@]3(CCCN(Cc4ccc(C)cc4)C3=O)[C@H]2C1=O`, the activation is 0.79% (inactive).

As for `CCOC(=O)c1c(C)[nH]c(C)c1C(=O)COC(=O)/C=C/c1cccc([N+](=O)[O-])c1`, the activation is -7.22% (inactive).

Regarding `N#CCSc1ccccc1NC(=O)CN1C(=O)NC(CCc2ccccc2)C1=O` (centres undefined), the activation was 0.61% (inactive).

With `Cc1ccc(CN(C)C[C@@H]2OCc3cnnn3CCCC(=O)N([C@@H](C)CO)C[C@H]2C)cc1`, the activation was -5.57% (inactive).

Turning to `COc1ccccc1-c1n[nH]nc1C1=CC(=O)CC(C)(C)C1`, the activation was -8.69% (inactive).

For `CSc1ncnc2c1ncn2CCCNCc1cccs1`, the activation is 2.56% (inactive).

For `CCOC(=O)c1cc(-c2sc(NC(=O)c3ccccc3)nc2C)n(CCO)n1`, the activation is -2.07% (inactive).

`CC(C)[C@H](NC(=O)c1ccccc1F)C(=O)Nc1cccc(S(=O)(=O)N2CCOCC2)c1`: the activation is 4.82% (inactive).

`O=C(CNC(=O)c1ccccc1)NCC(=O)OCC(=O)c1ccccc1` (HELM PEPTIDE1{[O=C(c1ccccc1)[*:2]].G.G.[O=C(CO[*:1])c1ccccc1]}$$$$V2.0): the activation was 22.6% (active).

Regarding `Cc1cc2c3ccccc3[nH]c(=O)n2n1`, the activation was -8.33% (inactive).

Take `COC(=O)C[C@H]1C[C@@H]2c3cc(N(C)C)ccc3O[C@@H]2[C@H](CO)O1`: the activation was 5.15% (inactive).

On to `O=c1[nH]c2ccccc2n1C1CCN(CCOc2ccccc2)CC1`, for which the activation was -11% (inactive).

Take `COc1ncnc2c1ncn2CCCNCCN1CCOCC1`: the activation was 4.38% (inactive).

As for `COc1ccc(NC(=O)N(C)C[C@H]2Oc3ncc(C#C[C@@H](C)O)cc3C(=O)N([C@H](C)CO)C[C@H]2C)cc1`, the activation is 2.12% (inactive).

Consider `Cc1ccc(C(=O)N[C@H](C(=O)N2CCN(c3ncccn3)CC2)C(C)C)cc1`, for which the activation was -3.29% (inactive).

On to `CC(C)N=C1CCCC1C(=S)SSC(=S)C1CCCC1=NC(C)C` (centres undefined), for which the activation is -0.99% (inactive).

As to `COC(=O)C[C@H]1C[C@@H]2c3cc(NC(=O)Nc4ccccc4)ccc3O[C@@H]2[C@@H](CO)O1`, the activation is 6.99% (inactive).

For `N#CC1(Nc2ccc3c4c(cccc24)CC3)CCCCC1`, the activation was -2.43% (inactive).

With `Cc1ccc(-c2ccc(CN3C(C)C(=O)N(Cc4cn(CCC5OCCCO5)nn4)CCS3(=O)=O)cc2)cc1` (centres undefined), the activation is -0.73% (inactive).

Take `CC1(C)CN(CCc2ccccc2)C(=O)[C@H]1CC(=O)Nc1ccc(Br)cc1`: the activation was -0.64% (inactive).

Regarding `O=C(C1CCCO1)N1CCN(C(=O)C23CC4CC(CC(C4)C2)C3)CC1` (centres undefined), the activation was 7.92% (inactive).

`C[C@H](CO)N1C[C@H](C)[C@@H](CN(C)S(=O)(=O)c2ccc(F)cc2)OCc2cnnn2CCCC1=O`: the activation is -2.57% (inactive).

On to `CC(C)CCOc1ccc(C(=O)Nc2cc(S(=O)(=O)N3CCOCC3)ccc2N2CCOCC2)cc1`, for which the activation is -1.72% (inactive).

For `COc1ccc(Cn2c(=O)oc3ccccc32)cc1`, the activation is -4.8% (inactive).

On to `C=CCOc1ccccc1CNn1c(C)n[nH]c1=S`, for which the activation was 10.7% (inactive).

For `COc1cc2nnn(-c3ccncc3)c2cc1OC`, the activation is 5.36% (inactive).

Turning to `Cc1csc(=O)n1CCC(=O)OCC(=O)Nc1ccc(N2CCOCC2)cc1`, the activation is -13.7% (inactive).

Regarding `COc1ccc(CC(NC(C)=O)C(=O)NC2CCN(C(=O)c3ccc(Cl)cc3)CC2)cc1` (centres undefined), the activation is 19.4% (active).

For `CN(c1ccccc1)S(=O)(=O)c1ccc(C(=O)NCc2cccnc2)cc1`, the activation was -3.42% (inactive).

As to `COc1ccc(NC2CCCN(C(=O)c3ccccc3-c3ncc[nH]3)C2)cc1` (centres undefined), the activation was -6.86% (inactive).

In the case of `CCN(CC)CCN(C(=O)c1ccc2c(c1)CCCC2)c1nc2c(OC)cccc2s1`, the activation was -1.68% (inactive).

`C=CCn1nc(C(=O)OCC)cc1-c1sc(NC(=O)c2ccccc2)nc1C`: the activation was 4.98% (inactive).

Turning to `COc1ccc(C(=O)N/N=C(\C)CC(=O)Nc2ccc(Cl)cn2)cc1`, the activation was -4.03% (inactive).

For the compound `CC(C)(C)c1ccc(C(=O)N2CCC(C(=O)N3CCCCC3)CC2)cc1`, the activation is 19.2% (active).

On to `CCN(CC(=O)Nc1ccc(NC(C)=O)cc1)C(=O)C1CC(=O)N(c2ccc3c(c2)OCCO3)C1` (centres undefined), for which the activation is 1.33% (inactive).

With `CCOc1ccc(S(=O)(=O)NCCC(=O)NNC(=O)c2ccc(F)cc2)cc1`, the activation is -0.05% (inactive).

In the case of `O=C(NCCOc1ccccc1)N1[C@H]2CC[C@@H]1C=C(c1ccc(F)cc1OCc1ccccc1)C2`, the activation was -0.02% (inactive).

Regarding `COCC1CCCCN1C(=O)c1cc(COc2ccc(C)c(C)c2)on1` (centres undefined), the activation is -6.78% (inactive).

With `CCCCN1C(=O)C(CC(=O)NCc2cccs2)CC(C(=O)N2CCOCC2)=C1C` (centres undefined), the activation was 3.17% (inactive).

As to `CC(OC(=O)c1cccc(S(=O)(=O)N2CCOCC2)c1)C(=O)NCC1CCCCC1` (centres undefined), the activation was 12.7% (inactive).

In the case of `CNS(=O)(=O)c1ccc2c(c1)[nH]c(=S)n2C`, the activation was 9.72% (inactive).

`CC1(C2CC2)NC(=O)N(CC(=O)N2CCN(c3ccccc3F)CC2)C1=O` (centres undefined): the activation was 1.69% (inactive).

As for `O=C(NCCc1cccc(F)c1)C1CC(O)CN1C(=O)Nc1ccccc1` (centres undefined), the activation is -8.6% (inactive).

Regarding `Cc1ccn2c(-c3csc(Nc4ccc(C(=O)O)cc4)n3)c(C)nc2c1`, the activation was -9.54% (inactive).

Turning to `CCc1c(N=O)c(-c2ccccc2)n(O)[n+]1[O-]`, the activation was -1.7% (inactive).

`NC(=O)C1CCN(C(=O)c2ccc(C(F)(F)F)cc2)CC1`: the activation was -0.72% (inactive).

Regarding `COc1cccc(Nc2nnc(SCC(=O)N3CC(C)OC(C)C3)s2)c1` (centres undefined), the activation was 19.7% (active).

Regarding `Cc1sc2ncnc(SCC(=O)NC3CCS(=O)(=O)C3)c2c1C` (centres undefined), the activation was -9.19% (inactive).

`O=C(CC(CC(=O)c1ccccc1)c1ccco1)c1ccccc1`: the activation was -2.04% (inactive).

As to `CC(C)(C)c1nnc(N/N=C/c2ccc(O)cc2)n(N)c1=O`, the activation was 21.1% (active).

Regarding `Cc1nonc1C(=O)N/N=C/c1ccc(O)cc1`, the activation was -0.48% (inactive).

Consider `Cc1ccc(NC(=O)c2ccco2)cc1`, for which the activation was 4.37% (inactive).

With `CC(=O)NC(Cc1ccc(F)c(F)c1)C(=O)NC1CCN(C(=O)c2ccc(C)cc2)CC1` (centres undefined), the activation was -1.79% (inactive).

Turning to `C[C@@H]1CN([C@H](C)CO)S(=O)(=O)c2ccc(C#C[C@@H](C)O)cc2O[C@@H]1CN(C)Cc1ccc(-c2ccccc2)cc1`, the activation was -12.3% (inactive).

For the compound `C[C@@H]1CN([C@@H](C)CO)C(=O)CCCn2cc(nn2)CO[C@H]1CN(C)S(=O)(=O)c1ccc(-n2cccn2)cc1`, the activation is -4.5% (inactive).

With `CCC(C)(C)NC(=O)CN(C(=O)CCC(=O)Nc1nccs1)c1ccc2c(c1)OCO2`, the activation is 6.11% (inactive).

As for `COC(=O)C(Cc1c[nH]c2ccccc12)NC(=O)CCNC(=O)c1ccco1` (centres undefined), the activation is 7.88% (inactive).

Regarding `O=C(O)C1=C(C(=O)O)C2CCC1C2`, the activation is 19.1% (active).

On to `COc1cc2c(=O)n(C)c3ccccc3c2cc1OC`, for which the activation was -7.59% (inactive).

Take `Cc1sc2nc(-c3ccccc3F)oc(=O)c2c1C`: the activation was -7.56% (inactive).

For `CCCc1c(C)nc2scc(-c3ccc(Cl)cc3)n2c1=O`, the activation was -2.72% (inactive).

As for `O=C(N=C1SC2CS(=O)(=O)CC2N1Cc1ccccc1)c1ccccc1` (centres undefined), the activation is 1.79% (inactive).

For the compound `C[C@H]1CN([C@@H](C)CO)S(=O)(=O)c2ccc(-c3cccc(F)c3)cc2O[C@@H]1CN(C)C`, the activation is -5.98% (inactive).

Consider `COc1ccc([N+](=O)[O-])cc1C1NN=C(c2cccc3ccccc23)S1` (centres undefined), for which the activation is 20.8% (active).

For `COc1ccc(-n2c(-c3ccc(Cl)cc3)n[nH]c2=S)c(OC)c1`, the activation was 13% (inactive).

These data come from PubChem BioAssay AID504700 (The Scripps Research Institute Molecular Screening Center, 2011).
